Screening data from PubChem BioAssay.
This is a sample that favours compounds with a hit; in the whole collection about 1.3% have one here.
PREPL inhibitor: human PREPL enzyme inhibition; Q4J6C6; recombinant PREPL, fluorescence polarization activity-based probe; inhibition, % at 5.96 µM; 320,000 compounds, 0.68% hits; AID 2751;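 also: 0% = enzyme with DMSO and 100% = wells lacking enzyme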
LYPLA2 counter: blocks human lysophospholipase 2, a PME1 counter-screen | recombinant LYPLA2, FP-Rh probe fluorescence polarization | AID 2177 | 320,000 compounds, 0.38% hits | O95372 | inhibition, % at 5.9 µM;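 active = inhibition above the screen-wide mean plus 3 SD, limit set per campaign, cut at about 26% in these data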;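 also: 0% = LYPLA2 with DMSO and 100% = wells lacking LYPLA2 enzyme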
LYPLA1 inh: counter-screen for PME1 inhibitors: inhibitors of human LYPLA1; O75608; recombinant LYPLA1, FP-Rh probe fluorescence polarization; inhibition, % at 5.9 µM; 320,000 compounds, 0.16% hits;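 active = inhibition above the mean of all tested compounds plus 3 SD, set per campaign, cut at about 14% in these data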;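 also: inhibitors block serine hydrolase probe labeling of LYPLA1 so polarization falls; 0% = enzyme with DMSO and 100% = wells lacking LYPLA1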
Target sequence (O75608 whole entry, looked up): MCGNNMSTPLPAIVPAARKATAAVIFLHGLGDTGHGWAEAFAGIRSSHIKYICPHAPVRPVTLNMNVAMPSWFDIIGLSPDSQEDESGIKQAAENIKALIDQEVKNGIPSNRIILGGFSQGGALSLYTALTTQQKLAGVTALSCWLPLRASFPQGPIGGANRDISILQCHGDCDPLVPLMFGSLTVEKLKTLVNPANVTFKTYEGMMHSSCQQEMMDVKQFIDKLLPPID
Fam108B counter: counter-screen for RBBP9 inhibitors: inhibitors of mouse Fam108B. 300,000 compounds, 0.33% hits. recombinant Fam108B, FP-Rh probe fluorescence polarization. inhibition, % at 9.51 µM. AID 1947;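 active = inhibition above the screen mean inhibition plus 3 SD, computed separately per campaign, cut at about 18% in these data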;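 also: inhibitors lower polarization as less probe binds the enzyme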
PME-1 primary: PME-1 (human) inhibition | Q9Y570 | recombinant PME-1, FP-Rh probe fluorescence polarization | inhibition, % at 5.9 µM | 320,000 compounds, 0.53% hits | AID 2130;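 active = inhibition above the campaign mean of all compounds plus 3 SD, cut at about 26% in these data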;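 also: competitive labeling of PME-1 active site by serine hydrolase directed probe; 0% = PME-1 with DMSO and 100% = wells lacking PME-1 enzyme; inhibitors block probe labeling so polarization falls and inhibition rises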
Target sequence (Q9Y570 whole entry, looked up): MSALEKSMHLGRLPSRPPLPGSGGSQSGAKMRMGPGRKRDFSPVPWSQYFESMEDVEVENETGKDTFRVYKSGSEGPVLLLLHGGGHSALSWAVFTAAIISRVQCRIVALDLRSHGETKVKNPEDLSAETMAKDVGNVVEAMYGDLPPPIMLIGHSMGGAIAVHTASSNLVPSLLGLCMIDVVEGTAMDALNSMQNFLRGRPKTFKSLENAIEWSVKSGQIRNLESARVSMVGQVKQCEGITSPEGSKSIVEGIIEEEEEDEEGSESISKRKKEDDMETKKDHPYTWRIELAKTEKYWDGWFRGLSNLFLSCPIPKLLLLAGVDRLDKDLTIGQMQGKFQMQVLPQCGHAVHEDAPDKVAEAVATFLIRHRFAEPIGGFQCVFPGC
PREPL confirm: confirmation of human PREPL enzyme inhibitors | recombinant PREPL, fluorescence polarization activity probe | inhibition, % at 5.96 µM | AID 2803 | 2,000 compounds, 67% hits | shares compounds with PREPL inhibitor;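 also: 0% = protein with DMSO and 100% = wells lacking protein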
An asterisk follows results filed as active; i = inactive; . = no result shown. Rule as the data show it, unless noted: active = inhibition above about 43%; inactive = the rest.

SMILES | PREPL inhibitor | LYPLA2 counter | LYPLA1 inh | Fam108B counter | PME-1 primary | PREPL confirm
Cc1ccc(C)c(N(C(=O)c2csnn2)C(C(=O)NC2CCCC2)c2cccnc2)c1 (configuration not stated) | 2.4 | 4.3 | 0.9 | 0.1 | 3.1 | .
O=C(C[n+]1ccc(/C=C/c2ccccc2)cc1)c1ccc2c(c1)OCCO2 | 63.2* | 7.8 | -6.5 | -3.2 | -0.8 | 42.6
CCOC(=O)c1ccc(NC(=O)c2cc(F)c(F)cc2Cl)cc1 | 5.1 | 4.5 | -1.0 | -4.7 | 0.5 | .
COc1ccc(-n2nc3c(N4CCC(C(=O)NCC(C)c5ccccc5)CC4)nnc(C)c3c2C)cc1 (configuration not stated) | 49.7* | -0.6 | -0.4 | 2.2 | 6.3 | 42.9
COc1ccc2c(C=Nc3c(C)n(C)n(-c4ccccc4)c3=O)c(O)n(Cc3ccco3)c(=O)c2c1 | 55.6* | -1.4 | -0.9 | 7.0 | 9.7 | 37.4
CCO[C@H]1OC(C(=O)N2CCN(Cc3ccc4c(c3)OCO4)CC2)=C[C@@H](c2csc3ccccc23)[C@@H]1CCCO | 53.8* | 5.3 | 0.4 | -2.7 | 0.6 | 46.0*
COC(=O)c1ccccc1-c1ccc(/C=N/NC(=O)c2cc3ccccc3o2)o1 | 14.6 | -14.4 | -17.7 | -3.5 | -10.1 | .
CCOC(=O)c1cnc2cc3c(cn2c1=O)CCCC3 | 11.5 | 23.7 | 9.2 | 2.0 | -0.6 | .
O=C(NCCOc1ccccc1)c1ccc2c(c1)S(=O)(=O)c1cc(Cl)ccc1C2=O | 43.5* | . | . | . | . | 29.9
Oc1c(CN2CCCCC2)cc(COCc2ccccc2)c2cccnc12 | 55.6* | -3.6 | -4.8 | -1.9 | -4.0 | 83.9*
COc1ccc(-n2nc3c(N4CCC(C(=O)NCCc5ccccc5C)CC4)nnc(C)c3c2C)cc1 | 51.9* | 7.8 | -2.2 | 6.2 | 0.2 | 37.4
Cc1ccc(CNc2ccc3c(c2)ncn3C(C)(C)C)cc1 | 49.3* | 2.4 | 1.0 | 4.8 | 6.4 | 46.0*
CN1CCc2c(sc3c2C(=O)NC(c2cn(Cc4ccccc4)c4ccccc24)N3)C1 (configuration not stated) | 55.5* | -11.6 | -6.1 | -5.6 | 12.8 | 60.6*
CCOc1ccc(/C=N/NC(=O)c2cc3c(OC)cccc3[nH]2)cc1 | 1.9 | 6.0 | -6.5 | 0.6 | -2.0 | .
Cc1noc(C)c1CSCC(=O)Nc1nc2ccc(F)cc2s1 | 0.0 | -1.6 | -0.1 | -2.4 | 3.2 | .
O=C1COc2ccc(-c3csc(=Nc4ccc(OC(F)F)cc4)n3CC3CCCO3)cc2N1 (configuration not stated) | 46.1* | 3.5 | -6.0 | 0.3 | 8.4 | 48.6*
Cc1[nH]c(C)c(S(=O)(=O)NCCc2ccc(S(N)(=O)=O)cc2)c1C(=O)N1CCCC1 | 53.9* | -1.7 | -1.0 | -0.7 | -4.2 | 12.7
Fc1ccccc1Cc1noc(CN(Cc2ccccn2)CC2CCCO2)n1 (configuration not stated) | 50.8* | 3.1 | 1.2 | 1.4 | -3.2 | 8.2
O=C(C1=C[C@@H](c2ccccc2)C[C@@H](OCCCCO)O1)N1CCN(Cc2ccc3c(c2)OCO3)CC1 | 57.4* | 2.2 | 5.0 | -0.9 | 8.9 | 42.8
CC(C)c1ccc(NC(=O)CCCN2C(=S)NC(C)(C)CC2C)cc1 (configuration not stated) | 20.5 | 0.2 | -0.5 | 0.8 | -1.6 | .
Nc1c(N(Cc2ccccc2)C(=O)COc2ccc(F)cc2Cl)c(=O)[nH]c(=O)n1Cc1ccccc1 | 18.0 | . | . | . | . | .
O=C(C[C@@H]1C/C=C\C[C@H](Cc2ccc(F)cc2)C(=O)OCCNC1=O)NCCO | 6.7 | . | . | . | . | .
CCCCCCCCCCC[N+](C)(C)CC/C=C1/c2ccccc2Sc2ccc(Cl)cc21 | 45.0* | 8.5 | 0.4 | 9.0 | 5.9 | 34.6
CN(C)CCNS(=O)(=O)c1ccc(N2CCc3ccccc32)c([N+](=O)[O-])c1 | -4.1 | 7.9 | 5.7 | 0.1 | 4.8 | .
Cc1c(/C=N/Nc2nc3ccccc3[nH]2)c2ccccc2n1C | 45.1* | 4.2 | -4.1 | 8.2 | 5.9 | 36.4
SMILES | PREPL inhibitor | LYPLA2 counter | LYPLA1 inh | Fam108B counter | PME-1 primary | PREPL confirm
COc1ccc(OC)c(NC(=O)C2CCC(CNc3c(N4CCOCC4)c(=O)c3=O)CC2)c1 (configuration not stated) | 8.8 | -2.3 | 0.6 | 1.1 | -5.6 | .
O=C(c1cc2ncc(Br)cn2n1)N1CCOCC1 | 5.3 | -5.7 | -3.5 | 1.4 | -2.3 | .
C[C@@]12C(=O)Nc3cc(F)c(F)cc3C(=O)N1[C@H]1c3cc(Cl)ccc3OC[C@@H]1[C@@H]2c1ccccc1 | 21.4 | . | . | . | . | .
Cc1cccc(-n2c(O)c(C=Nc3ccccc3-c3n[nH]c(=S)[nH]c3=O)c3ccccc3c2=O)n1 | 14.6 | 2.6 | 0.9 | 6.5 | -1.9 | .
O=S(=O)(Nc1ccc(Cc2ccncc2)cc1)c1ccc(Cl)c(Cl)c1 | -8.9 | -1.3 | 2.4 | 2.9 | 9.5 | .
O=C1C(Nc2ccccc2)=C(N2CCCCC2)C(=O)c2ccccc21 | 5.5 | 9.7 | 3.5 | 7.8 | 4.4 | .
Cc1cc(C(=O)NNC(=O)c2ccccc2[N+](=O)[O-])c(C)o1 | -6.7 | -1.0 | -1.2 | . | 2.9 | .
O=C(C1=C[C@@H](c2ccc(Br)cc2)C[C@@H](OCc2ccc(CO)cc2)O1)N1CCOCC1 | 43.8* | -0.8 | -4.5 | 2.5 | -6.0 | 51.3*
CC1=Nc2cccc3cccc(c23)N1 | 45.0* | 2.9 | 0.7 | 0.8 | 3.9 | 39.9
Cc1cccc(NC(=O)CCSc2nnc(Cc3ccccc3)o2)c1 | -2.1 | 2.4 | -3.7 | 9.3 | 3.8 | .
O=C(Cc1ccc2c(c1)OCCO2)N1CCN(S(=O)(=O)c2cccc(C(F)(F)F)c2)CC1 | 80.9* | -1.9 | -5.4 | -1.9 | 1.5 | 5.4
Cc1ccn2c(-c3csc(NCc4ccccc4)n3)c(C)nc2c1 | 45.2* | 18.1 | -3.3 | 14.1 | 12.8 | 44.5*
C/C(=N\Nc1nc2ccccc2[nH]1)c1cc2ccccc2o1 | 76.4* | 2.5 | 2.6 | 13.6 | 14.6 | 71.8*
O=C(O)/C=C\C(=O)Nc1ccc(N2CCN(c3ccc(F)cc3)CC2)cc1 | 51.1* | 3.3 | -0.6 | 3.8 | 7.4 | 25.4
CC(=O)Nc1ccc(SCC(=O)N(C)C2CCS(=O)(=O)C2)cc1 (configuration not stated) | 17.9 | -1.2 | 3.6 | -3.8 | -7.8 | .
CNc1ncnc(Sc2ccc(Cl)cc2)c1[N+](=O)[O-] | 17.9 | 6.4 | 2.5 | 5.3 | 5.3 | .
CCN1/C(=C/c2ccc3cc(C)ccc3[n+]2CC)Sc2ccccc21 | 64.8* | -2.2 | -1.2 | -11.8 | -12.8 | 57.5*
C=CCn1cc(/C=N/Nc2nc3ccccc3[nH]2)c2ccccc21 | 44.6* | 11.7 | 1.0 | 14.2 | 2.9 | 49.9*
Cc1nn(Cc2ccccc2)c2c1C(c1cccnc1)C(C#N)=C(N)O2 (configuration not stated) | -0.2 | -4.7 | -2.2 | 0.4 | 0.7 | .
S=C(NCC1CCCO1)N1CCN(Cc2ccccc2Cl)CC1 (configuration not stated) | 0.0 | 0.0 | -2.8 | -0.5 | 1.4 | .
COc1cc(C=NNc2ccc(S(=O)(=O)Nc3ccccc3C(=O)O)cc2[N+](=O)[O-])ccc1O | 55.0* | . | . | . | . | 37.9
COc1ccc(N2CCN(c3nc4c(c(=O)n(C)c(=O)n4C)n3Cc3ccccc3)CC2)cc1 | 50.2* | 3.5 | 3.5 | 1.4 | 2.3 | 56.5*
COc1ccc(-c2noc(CN(C(=O)c3ccc4c(c3)OCO4)C(C)C)n2)cc1 | 10.4 | 2.7 | -0.2 | -3.7 | -4.0 | .
